# The whole screen tested about 47,000 compounds, of which about 510 (1.1%) were called active. For the sample, actives were picked, then their nearest neighbours and some compounds at random. Values without a mark were called inactive. Rule as the data show it: active = inhibition above about 30%; inactive = the rest.
# Target: Ubiquitin carboxyl-terminal hydrolase 10 (Homo sapiens) (UniProt Q14694)
# Assay: inhibitors of human USP10 deubiquitinase (AID 1645856)
# Conditions: purified USP10, Ub-rhodamine fluorescence, 60 min; at 20 µM; active compounds read high
# Sequence of Ubiquitin carboxyl-terminal hydrolase 10 (Homo sapiens) (Q14694 whole entry, looked up): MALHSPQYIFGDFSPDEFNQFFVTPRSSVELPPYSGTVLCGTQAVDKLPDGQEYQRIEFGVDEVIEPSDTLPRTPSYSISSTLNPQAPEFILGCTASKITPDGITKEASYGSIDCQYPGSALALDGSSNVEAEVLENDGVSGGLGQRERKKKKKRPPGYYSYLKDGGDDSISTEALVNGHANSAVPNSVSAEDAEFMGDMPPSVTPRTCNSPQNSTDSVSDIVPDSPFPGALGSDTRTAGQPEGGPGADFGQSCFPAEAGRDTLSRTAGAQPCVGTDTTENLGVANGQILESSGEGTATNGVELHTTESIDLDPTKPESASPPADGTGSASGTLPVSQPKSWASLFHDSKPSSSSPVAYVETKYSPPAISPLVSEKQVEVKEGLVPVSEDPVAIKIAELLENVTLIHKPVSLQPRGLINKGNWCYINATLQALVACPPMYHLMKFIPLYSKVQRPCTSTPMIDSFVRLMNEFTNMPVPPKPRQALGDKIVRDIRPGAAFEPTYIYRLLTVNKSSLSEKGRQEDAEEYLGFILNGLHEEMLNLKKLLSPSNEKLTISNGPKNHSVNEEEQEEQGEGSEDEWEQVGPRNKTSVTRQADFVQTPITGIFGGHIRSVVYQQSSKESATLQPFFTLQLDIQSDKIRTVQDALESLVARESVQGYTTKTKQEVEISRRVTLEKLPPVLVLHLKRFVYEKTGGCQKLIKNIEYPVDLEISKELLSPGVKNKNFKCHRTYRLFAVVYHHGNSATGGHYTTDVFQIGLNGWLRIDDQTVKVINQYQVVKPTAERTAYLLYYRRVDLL
row,Compound,inhibition
1,COc1ccc(NS(=O)(=O)c2cc(NC(=O)CC(=O)c3ccc([N+](=O)[O-])cc3)ccc2C)cc1,43.8% (active)
2,Cc1ccc(S(=O)(=O)N2CCCC2C(=O)N2CCN(c3cccc(Cl)c3)CC2)cc1 (stereo not drawn),1.5%
3,O=C(Oc1ccc(Oc2ccccc2)cc1)c1ccc([N+](=O)[O-])cc1,7.41%
4,Cc1ccc(CNC(=O)CC(c2ccccc2)c2ccccc2)cc1,9.59%
5,Cn1c(=O)[nH]c(=O)c2c1nc(N1CCCCCC1)n2CCCSc1nc2ccccc2s1,20.1%
6,CN(C)c1nc(C2CCN(C(=O)c3ccccc3)CC2)cn2nccc12,-1.26%
7,Oc1cccc2nc3c(O)cccc3nc12,41.5% (active)
8,O=C1CCCC2=C1C(c1ccc(C(=O)O)cc1)n1ncc(C(=O)Nc3ccc(F)cc3)c1N2 (stereo not drawn),-5.67%
9,O=S(=O)(c1cccc2nonc12)N1CCC(n2cccc2)CC1,-1.8%
10,O=C(NCC1CCCO1)c1ccccc1N1C(=O)[C@@H]2Cc3c([nH]c4ccccc34)C(c3cccc(Cl)c3)N2C1=O (stereo partly drawn),-2.66%
11,CC1(C(N)=O)CN(Cc2ccnc(N3CCCC3)n2)CCO1 (stereo not drawn),-2.23%
12,Cc1noc(-c2cccn(Cc3cc(F)ccc3F)c2=O)n1,1.28%
13,O=C(Cn1c(=O)n(Cc2ccc3c(c2)OCO3)c(=O)c2ccccc21)NCc1ccco1,25.6%
14,Cn1c(SCC(N)=O)nnc1-c1cc2ccccc2o1,-1.83%
15,CC1(C)Cc2c(c(-c3ccco3)nc3sc4c(SCCCc5ccccc5)ncnc4c23)CO1,58.4% (active)
16,O=C(CSc1n[nH]c(-c2ccccc2Cl)n1)NCC1CCCO1 (stereo not drawn),-1.9%
17,O=C(NC1CCCC1)c1cc(-c2cccnc2)n(-c2ccc(F)cc2)n1,1.77%
18,CCOc1ccc(-c2noc(-c3nn(-c4cccc(OC)c4)ccc3=O)n2)cc1,7.86%
19,O=C(O)C1CCCN1C1=NS(=O)(=O)c2ccccc21 (stereo not drawn),0.971%
20,O=C(COC(=O)C(Cc1c[nH]c2ccccc12)NC(=O)c1ccccc1Cl)c1ccccc1F (stereo not drawn),6.57%
21,CC(c1ccncc1)n1nccc1NC(=O)c1cccnc1Sc1ccccc1 (stereo not drawn),-7.87%

row,Compound,inhibition
1,Cn1ccnc1C(NC(=O)c1ccncc1)c1ccc(F)c(F)c1 (stereo not drawn),-4.27%
2,Cc1cc(-c2ccccc2C(=O)O)nc(C2CCCNC2)n1 (stereo not drawn),1.65%
3,O=S(=O)(Cc1ccccc1)N1CCC2(CCN(Cc3cccc(F)c3)C2)C1 (stereo not drawn),-2.23%
4,CN1CC(=O)N(C2CCCNC2)Cc2c(NC3CCc4ccccc43)ncnc21 (stereo not drawn),-1.83%
5,Cc1ccc(CC(=O)Nc2nnc(C3CC(=O)N(c4ccc(C)c(C)c4)C3)s2)cc1 (stereo not drawn),15.3%
6,CCN1C(=O)[C@H]2CN(CCOC)C[C@H]2C12CCN(C(=O)Nc1ccccc1)CC2,0.649%
7,O=C(COC(=O)C1CCN(S(=O)(=O)c2c(Cl)cccc2Cl)CC1)Nc1ccc2c(c1)CCC2,6.62%
8,Cc1nc2c(c(C)c1CCC(=O)Nc1ccccc1F)c(=O)n(C)c(=O)n2C,32.5% (active)
9,Cc1nn(-c2cccc(Cl)c2)c2c1C(C(=O)c1ccc3c(c1)OCCO3)CC(=O)N2 (stereo not drawn),-1.54%
10,CCCc1nc(-c2c(C)cc(C)nc2NC(=O)C2CCCCC2)no1,-4.35%
11,COc1cccc(C(O)c2ncc(-c3ccc4ccccc4c3)[nH]2)c1 (stereo not drawn),-5.14%
12,COC(=O)c1ccccc1NC(=O)c1cnc2ccccn2c1=O,0.362%
13,Clc1cc2nc(N3CCN(c4ccccn4)CC3)c3nncn3c2cc1Cl,-8.09%
14,O=C(c1ccccc1Cl)N(c1ccccn1)c1ccccn1,-2.33%
15,COc1cccc(NC(=O)COC(=O)c2ccc(OC)c(S(=O)(=O)Nc3cc(Cl)c(OC)cc3OC)c2)c1,0.441%
16,COc1cnc(CSc2ccccc2)cc1OCC(=O)Nc1ccc2c(c1)OCO2,0.813%
17,Cc1noc(C)c1COc1cccc(C(=O)NC(C)c2cc3ccccc3o2)c1 (stereo not drawn),-0.528%
18,Cc1ccc(-n2cc(-c3noc(C(=O)Nc4ccc(F)cc4C)n3)nn2)cc1,76.1% (active)
19,c1ccc(-c2ccc(NCc3ccc4c(c3)OCO4)nn2)cc1,3.9%
20,CN1Cc2cccc(C(=O)N(C)c3nc4c(s3)CCc3occc3-4)c2C1=O,-0.411%
21,Cc1cc(=O)n(CC(=O)Nc2ccc3c(c2)OCO3)c2c1c(-c1ccccc1)nn2-c1ccccc1,25%

row,Compound,inhibition
1,CCCCN(C)c1ccc2nnc(CCc3nc(-c4cc(OC)cc(OC)c4)no3)n2n1,-5.1%
2,Cc1ccc(NC(=O)CCC(=O)N(c2ccccc2)c2ccccc2)cc1Cl,11.4%
3,CCN(CC)C(=O)CC[C@H]1CNC(=O)[C@@H]2[C@@H](CCN2CC2CC2)N1C,-0.533%
4,CCc1cccc(C)c1NC(=O)Cn1nc2ccc(C(=O)NCc3ccccc3)cn2c1=O,36% (active)
5,O=C(NCCc1ccccc1)c1ccc2c(=O)n(Cc3ccco3)c(=O)n(Cc3cccc([N+](=O)[O-])c3)c2c1,73.1% (active)
6,O=C(NCC1CCCCC1)C1CCN(C2=NS(=O)(=O)c3ccccc32)CC1,-1.45%
7,COc1cccc(NC(=O)c2nn(-c3ccc(F)cc3)c(OC)cc2=O)c1,0.262%
8,CC(C)CC(=O)Nc1ccc(-c2nc3ncccc3o2)cc1,1.25%
9,Cc1ccc(N2CC(C(=O)N3CCC(C(=O)Nc4ccc(F)cc4F)CC3)CC2=O)cc1 (stereo not drawn),-5.34%
10,Cc1nn(-c2ccc(F)cc2)c(C)c1S(=O)(=O)NC1CC1,-2.46%
11,FC(F)(F)c1cccc(CN2CCCn3c(nc4ccccc43)C2)c1,-0.144%
12,COc1cccc(O[C@@H]2C[C@@H](NC(=O)c3ncoc3C)[C@H](O)[C@H]2O)c1,-1.35%
13,O=C(NCCc1ccccc1)c1ccc2c(=O)nc3c(-c4ccccc4F)n[nH]n3c2c1,3.48%
14,O=C(Nc1nnc(-c2cccc([N+](=O)[O-])c2)o1)C1CCN(S(=O)(=O)c2ccc3c(c2)CCC3)CC1,46.7% (active)
15,COc1ccccc1C1CC(c2c(O)n(C)c(=O)n(C)c2=O)=Nc2ccccc2S1 (stereo not drawn),2.61%
16,O=C(CN(Cc1ccccc1Cl)S(=O)(=O)c1ccccc1F)NC(c1ccccc1)c1ccccc1,6.49%
17,Cc1ccc(Cn2cc(-c3noc(-c4ccccn4)n3)nn2)cc1,7.3%
18,CCCCCCSc1ncnc2c1sc1nc(-c3ccccc3)c3c(c12)CC(C)(C)OC3,-3.17%
19,COc1cccc(NS(=O)(=O)c2ccc(-c3coc(C)n3)cc2)c1,2.04%
20,COc1ccc(-c2cc(C(=O)Nc3ncc(C)s3)c3ccccc3n2)cc1OC,-3.26%
21,CCc1nc2cc(N3CCC(C(=O)N4CCN(CC)CC4)CC3)cnc2nc1CC,-3.73%

row,Compound,inhibition
1,Cc1cc(C)cc(NC(=O)c2cc(CN3CCOCC3)on2)c1,-1.83%
2,Cc1nc2cc(-c3noc(-c4cnccn4)n3)ccc2n(C2CCCC2)c1=O,-3.38%
3,O=C(Cn1cc(S(=O)(=O)N2CCOCC2)ccc1=O)Nc1ccc(F)c(F)c1,2.08%
4,CCOc1ccccc1NC(=O)Cc1cccs1,1.12%
5,COc1ccc(/C=C(\C(=O)N(C)C2CCCCC2)n2ccccc2=O)cc1,-1.04%
6,O=C(NCc1noc(C2CCCC2)n1)c1ccccc1,3.21%
7,O=S(=O)(c1cc(-c2nnc(C3CC3)o2)co1)N1CCCCC1,-3.39%
8,CC1(C(=O)NC2CCCCCC2)Cc2ccccc2C(=O)N1C1CCCCC1 (stereo not drawn),3.98%
9,O=C(NC1CCCC1)c1ccc(N2CCOc3ccccc32)s1,0.616%
10,CCOc1ccc(NC(=O)Cn2cc(C(=O)c3ccc(Cl)cc3)c(=O)c3cc(OC)ccc32)cc1,27%
11,O=C(NCc1cccnc1N1CCCCC1)c1nc2n(n1)-c1ccccc1S(=O)(=O)N2,17.3%
12,O=C(Nc1ccccc1Br)c1ncoc1-c1cccs1,2.95%
13,CCN1C(=O)[C@H]2CN(C(C)=O)C[C@H]2C12CCN(C(=O)NCCc1ccc(OC)cc1)CC2,0.803%
14,Cc1ccc(NC(=O)COC(=O)C2CC(=O)N(c3cccc(C)c3C)C2)cc1 (stereo not drawn),-7.32%
15,CCOc1nccnc1N1CCC(N(C)S(=O)(=O)C2CC2)C1 (stereo not drawn),1.55%
16,O=c1ccc(S(=O)(=O)N2CCOCC2)cn1Cc1ccccc1,-0.385%
17,CC(C)CN1C[C@@]23CN(C(=O)NCCc4ccc(F)cc4)C[C@@H](C[C@@H]2S1(=O)=O)O3,3.62%
18,CCOc1c(C)cnc2c1c(=O)n(CC(=O)N1CCC(C)CC1)c(=O)n2C,-3.58%
19,O=C(CNC1CCCc2ccccc21)Nc1cc(S(=O)(=O)N2CCCCC2)ccc1Cl (stereo not drawn),1.62%
20,COc1cccc(C2c3[nH]c4ccccc4c3C[C@@H]3C(=O)N(CC4CCCO4)CC(=O)N23)c1 (stereo partly drawn),-6.67%

# Source: PubChem BioAssay AID1645856 (Buhrlage Lab, Dana-Farber Cancer Institute and Novartis …, 2021)
